Hits are enriched below; roughly 2.9% of the tested compounds scored in any of these assays.
MEKK2 mut-MEK5: signal of MEK5 binding to mutant human MEKK2 PB1 domain. bead flow cytometry, Alexa488-MEK5 binding to MEKK2 mutant. percent response, % at 10 µM. 290,000 compounds, 0.35% hits. AID 1530; in the data active = percent response above about 24%, passing the limit was not always enough
MEKK2 WT-MEK5: raises or lowers MEK5 binding to wildtype human MEKK2 PB1 domain | Q9Y2U5 | bead flow cytometry, Alexa488-MEK5 binding to MEKK2 WT; actives lie on both sides | binding response (% of control), % at 10 µM | 290,000 compounds, 1.1% hits | AID 1531; in the data active = binding response below about 67% or above about 130%
CRFBP-R2 block: antagonists of CRF-binding protein/CRF-R2 receptor complex | HEK293 CRF-R2/CRF-BP, CRF-induced calcium fluorescence | AID 588475 | inhibition, % at 11.8 µM | 350,000 compounds, 0.59% hits;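 active = inhibition of the ligand-induced calcium signal above about 50% at the single tested concentration, limit read from the data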
CRFR2-BP ag: CRF-BP/CRF-R2 complex agonism; HEK293 CRF-R2/CRF-BP, calcium dye fluorescence (FLIPR); percent of saturating CRF peptide response; activation, % at 13.2 µM; 350,000 compounds, 0.46% hits;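 active = activation of at least 50%, plus an integration ratio under a set limit after plate pattern correction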;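 also: plate controls were neutral control wells without compound for no effect and CRF at EC100 for full effect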
MEKK3 PB1 HTS: raises or lowers MEK5 binding to the human MEKK3 PB1 domain; bead-based flow cytometry, Alexa488-MEK5 binding to MEKK3; actives lie on both sides; 0 = blocked by unlabeled MEK5, 100 = vehicle; binding response (% of control), % at 10 µM; 290,000 compounds, 1.4% hits; AID 1529;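 active = binding response more than 3 SD above or below the average of its plate-row segment, actives on both sides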;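 also: Alexa488 bead fluorescence after subtracting the streptavidin-only scavenger bead signal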
ABCB6 inh MLPCN: inhibitors of human ABC transporter ABCB6 | Q9NP58 | K562-ABCB6 porphyrin accumulation, flow cytometry, 1 h; active compounds read low | fluorescence ratio to DMSO, % at 10 µM | 360,000 compounds, 0.19% hits | AID 602162;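 active = fluorescence ratio to DMSO below 75%, the collection mean minus 3 SD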;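 also: signal is porphyrin accumulated inside mitochondria; 100% equals median channel fluorescence of DMSO control wells; lower ratio means ABCB6 inhibition with less porphyrin fluorescence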
Target sequence (Q9NP58 whole entry, looked up): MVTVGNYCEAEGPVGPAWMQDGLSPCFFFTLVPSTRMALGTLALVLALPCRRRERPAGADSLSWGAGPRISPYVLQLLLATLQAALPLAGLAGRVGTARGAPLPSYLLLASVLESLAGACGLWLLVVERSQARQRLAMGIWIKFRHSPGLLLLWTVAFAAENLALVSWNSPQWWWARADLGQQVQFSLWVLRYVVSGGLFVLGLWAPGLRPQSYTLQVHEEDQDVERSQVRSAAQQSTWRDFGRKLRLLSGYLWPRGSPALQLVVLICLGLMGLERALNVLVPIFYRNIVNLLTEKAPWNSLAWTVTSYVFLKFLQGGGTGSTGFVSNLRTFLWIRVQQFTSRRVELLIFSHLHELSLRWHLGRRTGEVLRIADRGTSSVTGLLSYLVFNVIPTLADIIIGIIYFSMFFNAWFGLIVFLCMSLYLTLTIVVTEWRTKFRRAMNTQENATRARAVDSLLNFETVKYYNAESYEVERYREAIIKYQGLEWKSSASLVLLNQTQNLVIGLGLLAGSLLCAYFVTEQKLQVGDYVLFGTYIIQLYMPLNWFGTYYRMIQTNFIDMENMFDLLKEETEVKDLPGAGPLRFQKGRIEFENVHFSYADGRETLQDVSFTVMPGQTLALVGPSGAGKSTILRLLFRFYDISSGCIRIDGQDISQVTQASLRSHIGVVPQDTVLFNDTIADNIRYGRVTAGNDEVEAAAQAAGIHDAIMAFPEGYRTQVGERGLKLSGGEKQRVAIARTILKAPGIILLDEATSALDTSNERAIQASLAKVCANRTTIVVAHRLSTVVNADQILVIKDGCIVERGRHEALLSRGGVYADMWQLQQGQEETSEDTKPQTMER
Numbers without * were called inactive.

What do the screens show for `CC(=O)NC12CC3CC(C1)CC(C(=O)Oc1ccc(N(C)S(=O)(=O)c4cc(C)ccc4C)cc1)(C3)C2`?
CRFBP-R2 block: 35; CRFR2-BP ag: 4; ABCB6 inh MLPCN: 92

How did CCS(=O)(=O)c1ncc(Cl)c(C(=O)Nc2ccc(S(=O)(=O)N3CCC(C)CC3)cc2)n1 do in these assays?
MEKK2 mut-MEK5: 1; MEKK2 WT-MEK5: 99; CRFBP-R2 block: 34; CRFR2-BP ag: 0; MEKK3 PB1 HTS: 99; ABCB6 inh MLPCN: 44*

How did Cc1nc(-c2ccccn2)nc(SCC(=O)c2ccccc2)c1Cl do in these assays?
MEKK2 mut-MEK5: 20; MEKK2 WT-MEK5: 110; CRFBP-R2 block: 5; CRFR2-BP ag: 0; MEKK3 PB1 HTS: 122; ABCB6 inh MLPCN: 96

Results for CCCC(=O)Nc1nnc(Sc2ccc(N(C)C)cc2)s1 ?
MEKK2 mut-MEK5: 3; MEKK2 WT-MEK5: 102; CRFBP-R2 block: 69*; CRFR2-BP ag: -1; MEKK3 PB1 HTS: 103; ABCB6 inh MLPCN: 105

What do the screens show for `C#CCOCCOCCOCCNc1nc(N2CCN(C(=O)CCCCCCCCCCNC(=O)[C@@H](CCC(=O)O)n3cc(CCCCCN)nn3)CC2)nc(N2CCN(C(=O)CCCCCCCCCCNC(=O)[C@H](CCCCN)n3cc(C[C@@H](C)CC)nn3)CC2)n1`?
CRFBP-R2 block: -189; CRFR2-BP ag: 149*; ABCB6 inh MLPCN: 97

How did N/C(CN1CCCCC1)=N\S(=O)(=O)c1cc(Cl)cc(Cl)c1 do in these assays?
MEKK2 mut-MEK5: -2; MEKK2 WT-MEK5: 100; CRFBP-R2 block: 113*; CRFR2-BP ag: -2; MEKK3 PB1 HTS: 102; ABCB6 inh MLPCN: 102

How did O=S(=O)(c1ccc(Cl)cc1)n1ccc(-c2cccc(OCc3c(F)cccc3Cl)c2)n1 do in these assays?
MEKK2 mut-MEK5: 2; MEKK2 WT-MEK5: 96; CRFBP-R2 block: -8; CRFR2-BP ag: 1; MEKK3 PB1 HTS: 108; ABCB6 inh MLPCN: 94

What do the screens show for `CCC(Cc1ccccc1)n1c(=S)[nH]c2ccccc2c1=O` (stereo not drawn)?
MEKK2 mut-MEK5: active; CRFBP-R2 block: -2; CRFR2-BP ag: 3; MEKK3 PB1 HTS: 136*; ABCB6 inh MLPCN: 140

How did CCOc1ccc(CCNC(=O)CN2C(=O)COc3ccc(S(=O)(=O)N4CCOCC4)cc32)cc1 do in these assays?
MEKK2 mut-MEK5: 4; MEKK2 WT-MEK5: 106; CRFBP-R2 block: -17; CRFR2-BP ag: 1; MEKK3 PB1 HTS: 103; ABCB6 inh MLPCN: 100

Results for Cc1c(-c2cccs2)[n+](=O)c2c(n1[O-])CCC2 ?
MEKK2 mut-MEK5: 4; MEKK2 WT-MEK5: 112; CRFBP-R2 block: -9; CRFR2-BP ag: 1; MEKK3 PB1 HTS: 109; ABCB6 inh MLPCN: 89

How did COc1ccc(S(=O)(=O)N2CCCCCC2)cc1C(=O)N(C)Cc1ccc(Cl)cc1Cl do in these assays?
CRFBP-R2 block: -103; CRFR2-BP ag: 104*; ABCB6 inh MLPCN: 94

What do the screens show for `O=C(NCCc1ccccc1)C(c1cccs1)N(C(=O)c1csnn1)C1CC1` (stereo not drawn)?
MEKK2 mut-MEK5: 2; MEKK2 WT-MEK5: 101; CRFBP-R2 block: 13; CRFR2-BP ag: -3; MEKK3 PB1 HTS: 102; ABCB6 inh MLPCN: 98

How did CCN1C(=O)CC2CCCC1C2 (stereo not drawn) do in these assays?
CRFBP-R2 block: 75*; CRFR2-BP ag: 1; ABCB6 inh MLPCN: 91

What do the screens show for `CCOC(=O)C1=C(O)/C(=C/c2cn(CC(=O)NCC3CCCO3)c3ccccc23)SC1=Nc1ccc(C)cc1` (stereo not drawn)?
MEKK2 mut-MEK5: 16; MEKK2 WT-MEK5: 93; CRFBP-R2 block: -18; CRFR2-BP ag: 61*; MEKK3 PB1 HTS: 104; ABCB6 inh MLPCN: 104

How did CCN(CC)CCCNc1ccc2ncn3c4ccc(O)cc4c(=O)c1c23 do in these assays?
CRFBP-R2 block: -245; CRFR2-BP ag: 215*; ABCB6 inh MLPCN: 930

What do the screens show for `Cc1ccc(OCCOC(=O)Cn2nc(C)c([N+](=O)[O-])c2C)cc1`?
MEKK2 mut-MEK5: -1; MEKK2 WT-MEK5: 111; CRFBP-R2 block: 54*; CRFR2-BP ag: 3; MEKK3 PB1 HTS: 112; ABCB6 inh MLPCN: 96

Results for O=C(CCN1C(=O)C2CC=CCC2C1=O)Nc1cccc(Cl)c1 (stereo not drawn) ?
MEKK2 mut-MEK5: -2; MEKK2 WT-MEK5: 97; CRFBP-R2 block: -10; CRFR2-BP ag: -2; MEKK3 PB1 HTS: 101; ABCB6 inh MLPCN: 99

How did O=C(Nc1ccc(Cn2cccn2)cc1)c1ccc(COc2cccc(Br)c2)cc1 do in these assays?
MEKK2 mut-MEK5: -3; MEKK2 WT-MEK5: 104; CRFBP-R2 block: 18; CRFR2-BP ag: 5; MEKK3 PB1 HTS: 108; ABCB6 inh MLPCN: 91

How did CC1=CC(C)(C)N2C(=O)C3(C(C#N)=C(N)Oc4cc(O)ccc43)c3c(C)c(C)cc1c32 (stereo not drawn) do in these assays?
MEKK2 mut-MEK5: -10; MEKK2 WT-MEK5: 87; CRFBP-R2 block: 66*; CRFR2-BP ag: -1; MEKK3 PB1 HTS: 95; ABCB6 inh MLPCN: 101

What do the screens show for `CCCCc1nc2ccccc2c(NC(=O)CN(CC)CC)c1CCC`?
MEKK2 mut-MEK5: 8; MEKK2 WT-MEK5: 110; CRFBP-R2 block: 98*; CRFR2-BP ag: 0; MEKK3 PB1 HTS: 104; ABCB6 inh MLPCN: 88

Results for CC(Nc1ccc(Br)cc1)C(=O)Nc1cccc(S(=O)(=O)N2CCOCC2)c1 (stereo not drawn) ?
CRFBP-R2 block: 90*; CRFR2-BP ag: 2; ABCB6 inh MLPCN: 96

How did CCOc1ccccc1N1CCN(S(=O)(=O)c2cccs2)CC1 do in these assays?
MEKK2 mut-MEK5: 1; MEKK2 WT-MEK5: 100; CRFBP-R2 block: -9; CRFR2-BP ag: 0; MEKK3 PB1 HTS: 104; ABCB6 inh MLPCN: 100

Results for CSc1ccc(/C=C/C(=O)N2CCN(c3ccccn3)CC2)cc1 ?
MEKK2 mut-MEK5: 14; MEKK2 WT-MEK5: 100; CRFBP-R2 block: 92*; CRFR2-BP ag: -3; MEKK3 PB1 HTS: 102; ABCB6 inh MLPCN: 98

How did COc1ccc2cc(-c3ccccc3F)ncc2c1 do in these assays?
CRFBP-R2 block: -11; CRFR2-BP ag: -2; ABCB6 inh MLPCN: 94

What do the screens show for `CCn1c2ccccc2c2cc(NC(=O)CN3CCCC3)ccc21`?
MEKK2 mut-MEK5: 19; MEKK2 WT-MEK5: 139*; CRFBP-R2 block: -12; CRFR2-BP ag: -2; MEKK3 PB1 HTS: 100; ABCB6 inh MLPCN: 93

What do the screens show for `CCN1CCCc2cc(CN(CCN3CCOCC3)C(=S)Nc3cc(F)cc(F)c3)ccc21`?
MEKK2 mut-MEK5: 1; MEKK2 WT-MEK5: 103; CRFBP-R2 block: 2; CRFR2-BP ag: -2; MEKK3 PB1 HTS: 104; ABCB6 inh MLPCN: 100

Results for O=C(COc1ccc(F)cc1)N(Cc1cccs1)C1CCS(=O)(=O)C1 (stereo not drawn) ?
MEKK2 mut-MEK5: 2; MEKK2 WT-MEK5: 98; CRFBP-R2 block: -62; CRFR2-BP ag: 66*; MEKK3 PB1 HTS: 99; ABCB6 inh MLPCN: 100

From PubChem
